Shiga inhibitor: blocks Shiga toxin action in Vero cells; Vero cells, Shiga toxin protein synthesis inhibition reporter; inhibition, % at 38.7 µM; 9.2% of 290,000 active; in the data active = inhibition mostly above about 28%, no sharp cut-off; inactive = mostly below about 43%
Pf growth 48h: P. falciparum growth inhibition at 48 hours (one generation) | P. falciparum luciferase growth in erythrocytes, 48 h | Potency, µM (titrated, usually from 28.7 µM), actives largely listed as inhibitors | 5.9% of 310,000 active
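A one-generation exposure of luciferase-tagged malaria parasites in RPMI 1640/Albumax erythrocyte culture, 37 C and 5% CO2. Inhibition is inferred from decreased luminescence after adding detection reagent.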
HCV inh: inhibitors of hepatitis C virus infection; Huh7.5.1 HCVcc-Cre infection, luciferase reporter, 44 h; 3.4% of 340,000 active; Potency, µM (series often up to 41.8 µM), hits mostly inhibitors; AID 651820
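1,000 cells/well; 4 h culture; + compound; + HCVcc-Cre (~0.5 moi); 44 h; luciferase substrate, RT 15 min; read 15 sec.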
Pf growth 96h: P. falciparum growth inhibition at 96 hours; P. falciparum luciferase reporter growth, 96 h; Potency, µM (top dose mostly 28.7 µM), most hits filed as inhibitors; 6.9% of 320,000 active; AID 504834
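Delayed-death screen, second-generation endpoint: infected erythrocytes, 2% hematocrit, 0.05% parasitemia final; 96 hours at 37 C, 5% CO2; luciferase detection reagent; luminescence decrease equals reduced growth.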
Cycloheximide cs: affects cycloheximide protein synthesis inhibition readout, counter-screen. cell reporter, cycloheximide protein synthesis inhibition counterscreen. max response, %. 12% of 300,000 active. AID 2314; in the data active = max response mostly above about 13%, no sharp cut-off; inactive = mostly below about 14%; note: read at 38.3 µM for the half of the compounds with a filed dose
HCMV inh: blocks human cytomegalovirus replication; HFF cells, HCMV-luciferase reporter, 72 h; stronger effect = lower value; activity change, negative = inhibition, % at 57.5 µM; 4.5% of 410,000 active; AID 1259415; in the data active = activity change below about -60%; inconclusive = no clear call, values can overlap the other calls; inactive = above about -39%
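Screen run at 2 compound doses on HFFs infected with reporter HCMV, MOI 1 PFU/cell. Luciferase activity from cell lysates at 72 h post infection gave inhibition relative to buffer-only and Salinomycin wells.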
Of the large screens only hits and unclear results are named; the others gave an inactive call. Rows were chosen to be rich in hits. Some 21% of all compounds tested hit in one or more screens of this group. Unless noted, calls come from the whole dose curve; as a rule, active = well fitted inhibition curve with a large enough effect; inconclusive = small, poorly fitted or top-dose-only effect, or another doubt; inactive = no such curve, though single readings can be large or run the other way.

O=C(NCC(=O)N1CCN(Cc2ccccc2)CC1)c1ccc(Br)cc1	HCV inh inconclusive
O=c1c2c3c(sc2n(CCN2CCOCC2)c(=O)n1Cc1ccco1)CCCCC3	Pf growth 48h inconclusive, HCV inh 10µM, Pf growth 96h 2.6µM, HCMV inh -96
CCC1CCCCN1C(=O)Cn1c(=O)cc(C(F)(F)F)c2c(C)nn(C)c21 (configuration not stated)	none (no result: Shiga inhibitor, Pf growth 48h, HCV inh, Pf growth 96h, Cycloheximide cs)
Cc1ccc(C(=O)CN(C(=O)c2ccc(Cl)cc2)N2C(=O)CCC2=O)cc1	none
CC(=O)N1c2ccc(S(=O)(=O)N3CCC(C(=O)Nc4ccccn4)CC3)cc2CC1C (configuration not stated)	Pf growth 48h inconclusive, HCV inh inconclusive, Pf growth 96h 5.86µM, HCMV inh inconclusive
Cn1c(Cc2nc(-c3cnccn3)no2)nnc1SCC(=O)Nc1ccccc1	Pf growth 96h inconclusive
COc1ccccc1C1=NC(c2ccc(F)cc2)N=C1C (configuration not stated)	Shiga inhibitor 88, Cycloheximide cs 28
Cc1c(NC(=O)c2ccc(Cl)cc2)cc(C(C)C)c(O)c1S(=O)(=O)c1ccc(Cl)cc1	none (no result: Shiga inhibitor, Pf growth 48h, HCV inh, Pf growth 96h, Cycloheximide cs)
COc1ccc(C(C[N+](=O)[O-])c2c(-c3ccccc3)cc3ccccn23)cc1 (configuration not stated)	Pf growth 48h inconclusive, Cycloheximide cs 39.9
CCOC(=O)[C@@H]1CSCCS(=O)(=O)N1Cc1ccccc1Br	HCV inh inconclusive (no result: Shiga inhibitor, Pf growth 48h, Pf growth 96h, Cycloheximide cs)
Cc1cc(=O)n2nc(N(C)CC(=O)NCc3ccccc3C)sc2n1	none (no result: Shiga inhibitor, Pf growth 48h, HCV inh, Pf growth 96h, Cycloheximide cs)
COc1ccc(O)c(C(=O)c2cnn(C(=O)c3cccc(N(C)C)c3)c2)c1	none (no result: Shiga inhibitor, Pf growth 48h, Pf growth 96h, Cycloheximide cs)
COC(=O)C1=C(C)N(C)C(=S)NC1c1ccc(OC)cc1OC (configuration not stated)	none
CCc1ccc(CNc2ccc3c(c2)ncn3CC)cc1	Shiga inhibitor 85.9, HCV inh inconclusive, Cycloheximide cs 52.7
Cc1nnc2sc(-c3ccc(NC(=O)CSc4ccc(Cl)cc4)cc3)nn12	Pf growth 48h 5.22µM, Pf growth 96h inconclusive
COc1cc2[nH]c(=O)n(Cc3ccccc3Cl)c(=O)c2cc1OC	Pf growth 96h 4.65µM
Cn1nccc1C(=O)OCC(=O)Nc1nc(-c2ccccc2)cs1	Cycloheximide cs 24
N/C(=N\OC(=O)c1ccco1)c1cccc([N+](=O)[O-])c1	Shiga inhibitor 121, Cycloheximide cs 48
O=C(Cn1c(=O)c2sccc2n(Cc2ccc([N+](=O)[O-])cc2)c1=O)NCCc1ccccc1	HCV inh inconclusive, Pf growth 96h inconclusive, HCMV inh -73
CCC1(COC(=O)Nc2cccc(Cl)c2)COC1	Cycloheximide cs 22
CCOC(=O)c1c(NC(=O)C2C3C=CC(C3)C2C(=O)O)sc2c1CCC(C)C2 (configuration not stated)	Pf growth 96h inconclusive
COCCn1c(=O)[nH]c2cc(C(=O)Nc3cc(OC)c(OC)c(OC)c3)ccc2c1=O	Pf growth 48h inconclusive, HCV inh inconclusive, Pf growth 96h 5.22µM
CCOC(=O)c1nnc2c(-c3ccc(Cl)cc3)c(C)nn2c1N	none (no result: Shiga inhibitor, Pf growth 48h, HCV inh, Pf growth 96h, Cycloheximide cs)
O=C(CCC(=O)c1cccs1)Nc1nnc(C2CC2)s1	Cycloheximide cs 17 (no result: Pf growth 96h)
